# Source: PubChem BioAssay
# D2 ag-1: Beta-Arrestin HTS for Positive Allosteric Modulators of the Human D2 Dopamine Receptor: Agonists | DiscoveRx PathHunter D2 beta-arrestin, luminescence, 90 min; 100% = 57 uM dopamine signal | D(2) dopamine receptor (Homo sapiens), P14416 | activation, % (concentration not given with the values) | 360,000 compounds, 0.084% hits; in the data active means activation above about 40%; inconclusive means between about 15% and that limit
# Target sequence (P14416 whole entry, looked up): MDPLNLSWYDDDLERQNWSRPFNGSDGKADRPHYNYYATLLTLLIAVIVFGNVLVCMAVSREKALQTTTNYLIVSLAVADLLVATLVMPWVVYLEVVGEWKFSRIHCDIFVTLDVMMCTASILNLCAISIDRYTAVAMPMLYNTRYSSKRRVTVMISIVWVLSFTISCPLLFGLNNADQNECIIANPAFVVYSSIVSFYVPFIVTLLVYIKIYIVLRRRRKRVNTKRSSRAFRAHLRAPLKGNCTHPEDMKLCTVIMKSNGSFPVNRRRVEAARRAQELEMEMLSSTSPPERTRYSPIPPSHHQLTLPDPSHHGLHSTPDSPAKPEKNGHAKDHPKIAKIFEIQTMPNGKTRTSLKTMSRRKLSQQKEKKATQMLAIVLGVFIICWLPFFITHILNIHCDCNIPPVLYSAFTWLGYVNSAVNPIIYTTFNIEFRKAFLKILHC
#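 DiscoveRx PathHunter D2 beta-arrestin cells (2,100/well) attached overnight, then compound-stimulated 90 min at 37 C in HBSS/10 mM HEPES/0.1% Tween-20 buffer; beta-galactosidase complementation read by luminescence after 1 h at ambient temperature. Dopamine 57 uM final (EC100) as control.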
# D2 PAM-1: Beta-Arrestin HTS for Positive Allosteric Modulators of the Human D2 Dopamine Receptor: Potentiators; D(2) dopamine receptor (Homo sapiens), P14416; DiscoveRx D2 beta-arrestin cells, luminescence, 90 min; 100% = 57 uM dopamine signal; potentiation, % (concentration not given with the values); 360,000 compounds, 0.23% hits; AID 624464, 2012; in the data active means potentiation above about 50%; inconclusive means mostly about 30% to 49%
#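 D2 cells co-treated with compound plus 50 nM dopamine (EC20) for 90 min at 37 deg C to detect potentiation. Beta-arrestin recruitment was read as enzyme-fragment luminescence after 1 h at ambient temperature. Full response was set by 57 uM dopamine.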
# D2 ag-2: HTS Assay for Allosteric Agonists of the Human D2 Dopamine Receptor: Primary Screen for Agonists; D(2) dopamine receptor (Homo sapiens), P14416; HEK293 T-REx D2 cells, calcium flux agonist mode; activation, % at 2 µM; 340,000 compounds, 0.53% hits; AID 485358, 2010;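 active means activation over 3 SD above normal in the single-dose calcium agonist read, cut at about 30% in these data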; further: 0% is about no effect
#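 Tetracycline-induced HEK293 Trex cells with D2 receptor force-coupled to calcium signaling, plated overnight at 30 C and loaded with no-wash calcium dye. Calcium flux read kinetically for 180 s after compound addition; responses flag agonists.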
# D2 PAM-2: HTS Assay for Positive Allosteric Modulators of the Human D2 Dopamine Receptor: Primary Screen for Potentiators; D(2) dopamine receptor (Homo sapiens), P14416; HEK293 T-REx D2, calcium flux, EC20 dopamine potentiation; potentiation, % at 10 µM; 340,000 compounds, 0.34% hits; AID 485347, 2010;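 active means potentiation over 3 SD above the plate norm, cut at about 30% in these data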; further: 0% is about no effect
#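 Potentiation of an EC20 dopamine calcium response measured kinetically over 180 s, after a preceding 180 s compound-only read flagging agonists. Cells: inducible Hek293 Trex D2 line, 4000/well, cultured overnight at 30 C before dye loading.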
# D2 antagonist: HTS Assay for Allosteric Antagonists of the Human D2 Dopamine Receptor: Primary Screen for Antagonists; HEK293 TREx D2 cells, calcium flux, dopamine EC80; 340,000 compounds, 2% hits; D(2) dopamine receptor (Homo sapiens), P14416; AID 485344, 2010; inhibition, % at 10 µM; in the data active means inhibition above about 30%; inactive means below that, where a call was filed; further: 0% is about no effect
#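 Overnight-induced (tetracycline, 30 C) HEK293 T-REx cells carrying force-coupled D2 receive a no-wash calcium dye, then compound, then EC80 dopamine at 180 s; signals are read kinetically throughout.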
# An asterisk follows results filed as active; ? = inconclusive; nt = not tested or not shown. In the library only some 2.4% were active in any assay of this set; here they are far more common.
SMILES,D2 ag-1,D2 PAM-1,D2 ag-2,D2 PAM-2,D2 antagonist
CC(=O)N1CCc2[nH]c3ccccc3c2C1,-2,-5,0,0,-27
COc1cc(C2c3c(-c4ccccc4)n[nH]c3C(=O)N2c2ccccc2)ccc1O (centres undefined),3,52*,0,25,-5
CCc1cc2c(SCC(=O)c3cccs3)ncnc2s1,-4,-17,0,0,34*
Cc1c(C(Nc2ccccn2)c2ccccc2)c(=O)n(-c2ccccc2)n1C (centres undefined),4,0,0,36*,2
CCc1ccc(CN(C(=O)COc2c(C)cccc2C)C2CCS(=O)(=O)C2)cc1 (centres undefined),0,-9,0,2,-3
CCN1CCCC1CNC(=O)c1[nH]c2ccc(OC)cc2c1C (centres undefined),-5,-22,nt,-35,40*
Cc1ccc([C@H]2C[C@H](O)[C@@H](n3cc(C4CC4)nn3)CN2CC2CCCCC2)cc1,-11,1,nt,nt,nt
COC(=O)C(O)(CC(=O)c1ccc(OC)cc1)C(F)(F)F (centres undefined),-3,2,0,0,-3
CCCOc1ccc(C(=O)NC(=S)NNC(=O)c2c(-c3ccccc3)noc2C)cc1,-14,-23,70*,-12,25
O=C1/C(=C\c2cc(Cl)c(O)c(Cl)c2)SC(=S)N1Cc1ccccc1,1,-7,-2,2,69*
CCN(C1CCCCC1)S(=O)(=O)c1ccc(S(=O)(=O)NCc2ccncc2)cc1,7,-3,nt,nt,nt
CC1=C(C(=O)Nc2ccccc2)C(c2cccs2)n2nnnc2N1 (centres undefined),-2,-8,-1,2,36*
Cc1cc(=O)oc2cc(OCC(=O)NCc3ccco3)ccc12,2,2,0,35*,0
Cc1ccc(NC(=O)c2cccs2)cc1NC(=O)c1cccnc1,-1,77*,nt,nt,nt
CCOc1ccc(CN(C)c2nc(-c3cccnc3)nc3ccccc23)cc1OC,0,-6,0,-14,36*
CCCCCCN(C(=O)CCCCCN1C(=O)NC(c2ccc(-c3ccccc3)cc2)C(C(=O)OCc2ccccc2)=C1C)C(C(=O)NCCCC)c1ccc(OCC(=O)OC)c(C(=O)OC)c1 (centres undefined),nt,nt,2,-2,-6
CCCOc1ccc(C(=O)NCC(c2cccs2)N(C)C)cc1OC (centres undefined),-3,-35,-1,-19,-6
CCc1c(C(C)S(=O)(=O)c2ccccc2)[nH]c(=O)n1CC (centres undefined),-3,0,0,-17,35*
C[C@@H]1COC(=O)[C@@H](Cc2ccc(F)cc2)CC/C=C\C[C@@H](CC(=O)NCCO)C(=O)N1,-2,-33,nt,nt,nt
CN(Cc1ccccc1)C(=C(Cl)Cl)C(=C1NCCN1)[N+](=O)[O-],-3,-9,1,-9,34*
COc1ccc(NC(=O)c2ccc3c(c2)N(Cc2cccc(Cl)c2)C(=O)c2ccccc2S3=O)cc1Cl (centres undefined),nt,nt,0,11,nt
CCCCC(=O)Nc1nnc(S(=O)(=O)N(CC)c2ccc(OC)cc2)s1,6,-2,0,-6,9
C=CCNC(=O)c1cc(Cl)ccc1[N+](=O)[O-],-1,-32,1,-4,-3
CC(=O)Nc1cc(-c2cccc(C(=O)NCCN(C)C)c2)cn2c(-c3ccc(F)c(Cl)c3)cnc12,3,-9,nt,nt,nt
CCC1CCCCN1Cc1c(O)ccc2c(=O)c(-c3ccccc3)coc12 (centres undefined),-1,-10,-2,-12,-8
SMILES,D2 ag-1,D2 PAM-1,D2 ag-2,D2 PAM-2,D2 antagonist
COc1ccc(-c2nc3c(Cl)cc(C(F)(F)F)cn3c2Cc2cccc(F)c2)cc1OC,-6,-9,nt,nt,nt
O=C1CN(C(=O)/C=C/c2ccccc2)CCN1,-1,-1,0,0,5
CC(C)N1CCc2c(sc(NC(=O)c3ccc(S(=O)(=O)N(C)C4CCCCC4)cc3)c2C(N)=O)C1,nt,nt,2,8,nt
CN(CCCCN1CCOCC1)Cc1nc(-c2ccc3c(c2)OCO3)no1,-1,-12,0,-3,2
N#CC1=C(N)S[C@H](C(=O)C23CC4CC(CC(C4)C2)C3)[C@H]1c1ccncc1,5,14,1,31*,4
O=C(NCCCN1CCOCC1)c1cccc(S(=O)(=O)N2CCN(c3ccccc3)CC2)c1,-8,-23,0,13,-13
CCOc1ccccc1NC(=O)c1c(NC(=O)COc2ccc(Cl)cc2)sc2c1CCCCC2,nt,nt,1,-1,nt
Cc1ccc(C)c(OCCCNC2CCCC2)c1C,-6,-3,-2,7,-3
C/C(=N\OCC(=O)N/N=C/c1ccc(C)cc1O)c1cccs1,-3,12,1,3,-31
C=CCNC(=O)c1onc(CSc2ccc(F)cc2)c1C(=O)O,3,2,0,8,5
CCOC(=O)N1CCC(Nc2c(NCCN3CCN(Cc4ccccc4)CC3)c(=O)c2=O)CC1,0,-19,0,-15,23
CC(=O)c1ccc(NC(=O)C[n+]2cccc(C)c2)cc1,-2,-3,0,8,37*
COc1ccc(S(N)(=O)=O)cc1-c1nnc2c3ccccc3c(C)nn12,1,0,0,-3,30*
CS(=O)(=O)N(CC(=O)N1CCCC1)c1cc(Cl)ccc1Cl,-6,2,nt,nt,nt
Cc1ncc(C(=O)O)c(C(=O)O)c1N,8,-18,0,35*,-31
O=C(Nc1ccccc1C(=O)N1CCCC1)c1cccc(S(=O)(=O)N2CCCCC2)c1,-2,0,1,4,-12
COc1cc(O)c(C(CCN2CCN(c3ccccc3)CC2)c2cc(OC)c(OC)c(OC)c2)c(OC)c1 (centres undefined),-2,-24,1,-23,67*
CSc1cccc(CNC(=O)C2CCC(=O)N(CCCN3CCCC3=O)C2)c1 (centres undefined),4,-1,0,-24,86*
COc1ccc(CN2CCC(n3nccc3NC(=O)c3ccc4c(c3)OCO4)CC2)cc1C,2,-32,1,-12,45*
CCOC(=O)C1CCCN(Cc2cccc(Oc3ccccc3)c2)C1 (centres undefined),1,-35,-2,-14,40*
CCCN1C=CC(=C/C=C(\C#N)C(=O)OCC)C=C1,nt,nt,34*,0,-6
